# According to paper PMC4336329 (PLoS ONE, 2015):
# Among all 310,000 compounds or so, about 14,000 (4.5%) showed an effect of 50% or more. The effect is printed as a negative number. Many of the other results were omitted from the sample, so strong results are more common in it than they were.
# Target: human ether-à-go-go-related gene (hERG) potassium channel (human, UniProt Q12809)
# Assay: primary screen, population patch clamp on CHO cells stably expressing hERG; higher = less effect of the substance
# 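Further: peak tail current of the secondary pulse compared with the same well before compound.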
# Chain of human ether-à-go-go-related gene (hERG) potassium channel (Q12809 whole entry, looked up): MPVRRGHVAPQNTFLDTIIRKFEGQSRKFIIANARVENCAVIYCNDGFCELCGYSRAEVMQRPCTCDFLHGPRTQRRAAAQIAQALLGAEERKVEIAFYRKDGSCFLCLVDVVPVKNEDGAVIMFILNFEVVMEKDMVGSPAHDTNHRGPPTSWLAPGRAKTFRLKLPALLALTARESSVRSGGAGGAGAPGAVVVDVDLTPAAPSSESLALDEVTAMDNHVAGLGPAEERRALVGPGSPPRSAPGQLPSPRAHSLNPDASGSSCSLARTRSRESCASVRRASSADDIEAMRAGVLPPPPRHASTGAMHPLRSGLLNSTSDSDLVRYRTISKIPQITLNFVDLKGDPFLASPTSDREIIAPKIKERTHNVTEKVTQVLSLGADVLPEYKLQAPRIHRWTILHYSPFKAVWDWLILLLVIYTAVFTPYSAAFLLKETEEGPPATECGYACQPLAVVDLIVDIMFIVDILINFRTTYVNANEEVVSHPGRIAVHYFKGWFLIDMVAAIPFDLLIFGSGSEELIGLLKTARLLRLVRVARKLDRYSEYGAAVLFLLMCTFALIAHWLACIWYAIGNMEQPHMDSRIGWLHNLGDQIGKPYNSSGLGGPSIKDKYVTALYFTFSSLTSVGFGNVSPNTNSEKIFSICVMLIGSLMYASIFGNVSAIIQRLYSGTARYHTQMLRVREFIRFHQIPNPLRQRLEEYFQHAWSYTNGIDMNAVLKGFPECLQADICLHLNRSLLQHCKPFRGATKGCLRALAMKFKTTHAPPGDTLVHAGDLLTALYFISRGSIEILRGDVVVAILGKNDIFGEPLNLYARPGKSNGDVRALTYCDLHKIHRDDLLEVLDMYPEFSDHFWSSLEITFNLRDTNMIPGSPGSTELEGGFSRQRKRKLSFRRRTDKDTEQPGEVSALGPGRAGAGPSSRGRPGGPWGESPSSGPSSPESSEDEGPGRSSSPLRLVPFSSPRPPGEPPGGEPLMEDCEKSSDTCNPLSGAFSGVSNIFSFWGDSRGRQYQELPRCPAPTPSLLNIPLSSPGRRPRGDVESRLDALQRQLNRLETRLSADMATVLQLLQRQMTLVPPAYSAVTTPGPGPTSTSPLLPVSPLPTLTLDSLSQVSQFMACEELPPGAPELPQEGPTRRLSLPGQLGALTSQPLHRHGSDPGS
row,Structure (SMILES),"hERG current change (%, negative = inhibition) at 10uM"
1,CC(C)(C)c1cc(NCCCn2ccnc2)n2ncc(-c3ccccc3)c2n1,-18%
2,C/C=C/c1ccc(OCCCNCC(C)O)c(OC)c1 (stereo not shown),-29.2%
3,CCC(C)CCN1C(Nc2ccccc2)=NC[C@@H]1CC(C)C (stereo partly shown),-41.1%
4,O=C(NCC1(c2ccccc2)CCOCC1)c1cccs1,13.9%
5,O=c1[nH]c2ccc(S(=O)(=O)N3CCN(Cc4ccccc4)CC3)cc2[nH]c1=O,-1.75%
6,CCOC(=O)CNC(=O)CSc1nnc(Cn2cnc3ccccc32)n1C,-0.389%
7,COC(=O)CC(=O)Cc1nc(N)nc(Nc2ccc(C)c(C)c2)n1,-9.22%
8,COc1ccc(CCN(C)C2CCCN(C(=O)CCC(F)(F)F)C2)cc1OC (stereo not shown),-52%
9,O=C(NCc1ccco1)Nc1ccc2nsnc2c1,10.7%
10,CC(C)(C)c1cc(NC(=O)c2cccc([N+](=O)[O-])c2)no1,3.8%
11,COc1ccc(CC(=O)Nc2cc(C)ccn2)cc1,6.87%
12,Nc1c(C(=O)CSc2nccn2-c2ccc(Cl)cc2)c(=O)[nH]c(=O)n1C1CC1,17.5%
13,CCCCOC(=O)CCCc1ccc([N+](=O)[O-])cc1[N+](=O)[O-],-52%
14,Brc1ccc(-c2nnc3n2-c2ccccc2CC3)cc1,-41.3%
15,O=C(CN1CCOCC1)Nc1ccccc1F,0.862%
16,CC(NC(=O)CN1CCN(c2ccc(Cl)cc2)CC1)c1ccccc1 (stereo not shown),-42.7%
17,CN(C)C(CNC(=O)c1ccc(Cl)c(S(=O)(=O)N2CCCCCC2)c1)c1ccccc1 (stereo not shown),-67.5%
18,CC1=C(C(=O)Nc2ccccc2)C(c2ccco2)NC(=O)N1 (stereo not shown),14.5%
19,CCN(CC)S(=O)(=O)c1cccc(-c2nnc(SC(C)C#N)n2Cc2ccccc2)c1 (stereo not shown),-7.34%
20,O=C1CN=C(c2ccccc2)c2ccccc2N1,8.11%
21,Cc1ccc(CN2C(=O)S/C(=C\c3ccccc3OCC(=O)O)C2=O)cc1,1.61%
22,O=C(c1ccc(Cl)c([N+](=O)[O-])c1)N1CCN(S(=O)(=O)c2ccc(Cl)cc2)CC1,-11.3%

row,Structure (SMILES),"hERG current change (%, negative = inhibition) at 10uM"
1,O=C(NCCCn1ccnc1)/C(=C\c1cccs1)NC(=O)c1cccs1,-62%
2,CC(=O)c1cccc(NC(=O)CCCN(C)S(=O)(=O)c2ccc(F)cc2)c1,-2.1%
3,O=C(/C=C/c1ccc(Cl)cc1)N1CCN(c2ccccc2[N+](=O)[O-])CC1,-75.4%
4,CCc1cccc(NC(=O)c2cccc(S(=O)(=O)N3CCN(C)CC3)c2)c1,-53.9%
5,CCOC(=O)c1c(CSc2ccccc2)n(C)c2cc(Br)c(O)c(CN(C)C)c12,-68.5%
6,COc1cccc(-n2cc(CNCc3c(C(=O)N(C)C)nc4ccc(Cl)cn34)cn2)c1,-55.9%
7,COc1ccc(CCNC(=O)C(=O)NCC2CCCO2)cc1OC (stereo not shown),3.13%
8,COc1ccc(OCC(=O)Nc2ccc(N3CCN(C(=O)c4ccccc4)CC3)c(Cl)c2)cc1,-19.4%
9,CCOC(=O)C(CCCOc1cccc(OC)c1)C(=O)OCC,-14.9%
10,CCCCNC(=O)c1sc2ncnc(N3CCc4ccccc4C3)c2c1C,-50.5%
11,NCCCC[C@H]1NC(=O)[C@H](CCC(=O)O)NC(=O)c2cc([N+](=O)[O-])cc(I)c2OCC[C@@H](C(N)=O)NC1=O,26.6%
12,Cc1cccc(C)c1NC(=O)CN(c1ccccn1)S(=O)(=O)c1ccc(F)cc1,19.1%
13,COCCCN(C(=S)Nc1cc(C)cc(C)c1)C(C)c1ccncc1 (stereo not shown),-41%
14,C/C(=N/NC(=O)CC(=O)N/N=C(\C)c1ccc([N+](=O)[O-])cc1)c1ccc([N+](=O)[O-])cc1,-28.8%
15,CCOc1ccccc1NC(=O)CN1CCC(C(=O)c2ccc(OC)cc2)CC1,-65.9%
16,CCOC(=O)c1ccc(/[N+]([O-])=C/c2ccccc2)cc1,0.217%
17,O=C(O)CC(NC(=O)OCc1ccccc1)c1ccc(Br)cc1 (stereo not shown),20.2%
18,CCCNC(=O)c1csc(Nc2cccc3ccccc23)n1,-30%
19,CCC(C)n1c(-c2cccc(S(=O)(=O)N(CC)CC)c2)n[nH]c1=S (stereo not shown),26.6%
20,Cc1ccc(OCC(=O)NCc2ccccn2)cc1,12.4%
21,Cc1cc(=O)n2nc(N3CCC(C(=O)NCc4ccccc4)CC3)sc2n1,-3.68%
